# Test: A549 cell viability effects, profiling panel, calcein-AM fluorescence, 48 h, basal (AID 1162)
# Details: higher = more signal
# Also: test concentration not given here.
row,SMILES,z-score
1,COc1cc(OC)c(C(O)C2C=CC3C(=O)N(c4ccccc4)C(=O)C3N2Nc2ccccc2F)cc1Br (stereo not drawn),-1.06
2,NC(=O)N1C(=O)C2C(C1=O)C1C=C(CCCO)C2C(c2ccc(CN3CCCC3)cc2)N1Cc1cccc(OC(F)(F)F)c1 (stereo not drawn),0.0272
3,CC(C)C[C@H]1NC(=O)[C@@]23C(=O)N[C@@H](Cc4ccccc4)C2[C@H](C)[C@@]2(C)O[C@H]2C3/C=C/C/C=C\CNC(=O)[C@@H]2CCCN2C1=O (stereo partly drawn),0.0246
4,COC(=O)[C@@]1(Cc2ccc(F)cc2)[C@H]2c3cc(C(=O)N(C)C)n(CCn4cc([N+](=O)[O-])nc4C)c3C[C@H]2CN1C(=O)c1ccccc1,-0.771
5,C=CC[C@]1(C(=O)NCCCOC)N=C(c2ccc(OCCCO)cc2)O[C@H]1c1ccccc1,0.0753
6,COCCOC(=O)N1C(=O)[C@@]2(c3cc(C#CC4=CCCCC4)ccc31)[C@H](c1ccccc1OCCO)N1[C@H](c3ccccc3)[C@H](c3ccccc3)OC(=O)[C@H]1[C@@H]2C(N)=O,-1.13
7,CC(C)C[C@@H]1NC(=O)[C@@]23C(=O)N[C@@H](Cc4ccccc4)C2[C@H](C)[C@@]2(C)O[C@H]2C3/C=C/C/C=C\CNC(=O)[C@@H](CC(C)C)NC1=O (stereo partly drawn),0.939

# Test: adipocyte viability effects, profiling panel, cell-based, 3T3-L1 adipocytes, calcein-AM fluorescence, 48 h, basal (AID 1163)
# Details: 3T3-L1 adipocytes viability, higher = more signal
row,SMILES,z-score
1,CN1C(=O)[C@]2(CCC(=O)OC(C)(C)C)N=C(c3ccc(OCCCO)cc3)O[C@@H]2c2ccccc21,0.834
2,CC(c1ccccc1)C(O)C1C=CC2C(=O)N(c3ccccc3)C(=O)C2N1Nc1ccc(C#N)cc1 (stereo not drawn),-0.582
3,COCCOC(=O)N1C(=O)[C@@]2(c3cc(C#CCCO)ccc31)[C@H](C(=O)N1CCN(c3ncccn3)CC1)[C@H]1C(=O)O[C@H](c3ccccc3)[C@H](c3ccccc3)N1[C@@H]2c1ccc(O)cc1,0.222
4,C#CCN(C/C=C/c1ccccc1)[C@H](CO[Si](C)(C)C(C)(C)C)c1ccccc1,-0.0156
5,NCCCC[C@@H]1NC(=O)[C@H]2C[C@@H](C(=O)O)[C@@H](c3cccc(OCCO)c3)N2C1=O,-0.61
6,[N-]=[N+]=NCc1ccccc1C[C@]1(C(=O)N2CCCCC2)N=C(c2ccc(OCCCO)cc2)O[C@H]1c1ccccc1,0.252
7,CCCCC(=C=CC[C@H](O)c1ccc(OCCO)cc1)C[C@H](O)c1ccccn1,-0.398
8,CN(C)C(=O)[C@@]1(CCS(=O)(=O)c2ccccc2)N=C(c2ccc(OCCCO)cc2)O[C@H]1c1ccccc1N=[N+]=[N-],-0.471
9,[N-]=[N+]=NCc1ccccc1[C@@H]1OC(c2ccc(OCCCO)cc2)=N[C@]1(Cc1ccccc1)C(=O)NCc1ccccc1,0.592
10,O=C(NCCO)C1=C[C@H](Oc2ccccc2I)[C@@H](O)[C@H](NCc2ccc(F)cc2)C1,2.37
11,COc1ccc([Si](C)(C)[C@@H]2[C@@H](CC(=O)N(CCO)Cc3ccccc3)O[C@]3(C(=O)N(Cc4ccc(N5CCC5=O)cc4)c4ccccc43)[C@H]2C)cc1,2.28
12,O=C1NC(=O)C2C1C=CC(C(O)c1cccc(O)c1)N2Nc1ccc(Cl)cc1Cl (stereo not drawn),-0.648
13,CC(C)C[C@@H]1NC(=O)C([C@@H](C)OCc2ccccc2)NC(=O)[C@@]23C(=O)N[C@@H](Cc4ccccc4)C2[C@H](C)[C@@]2(C)O[C@H]2C3/C=C/CC/C=C/CNC1=O (stereo partly drawn),1.58
14,COc1ccc([Si](C)(C)[C@H]2[C@H](CCO)O[C@@]3(C(=O)N(Cc4ccc(N5CCOC5=O)cc4)c4ccccc43)[C@@H]2C)cc1,0.684
15,COc1ccc(CCNC(=O)[C@@]2(Sc3ccc(C)cc3)CC(=O)N(Cc3cc(C(F)(F)F)cc(C(F)(F)F)c3)[C@@H]2c2ccc(CO)cc2)cc1,0.7
16,CCCCC(O)C1C=CC2C(=O)NC(=O)C2N1Nc1ccc(Cl)cc1Cl (stereo not drawn),0.266
17,CO[C@H]1O[C@H](CO)[C@@H](OC(=O)Nc2ccc3c(c2)OCO3)[C@@H]2OC(=O)[C@@H](Cc3ccccc3)C/C=C/C[C@H](Cc3ccccc3)C(=O)O[C@@H]12,-2.78
18,CN(C)C(=O)[C@]1(Cc2ccccc2CN=[N+]=[N-])N=C(c2ccc(OCCCO)cc2)O[C@@H]1c1ccccc1N=[N+]=[N-],0.287

row,SMILES,z-score
1,O=C1OCCC=C[C@H]2OC34C=CCN(CCN5CCOCC5)C(=O)[C@H]3N(CCCO)C(=O)[C@@H]4C12 (stereo partly drawn),0.473
2,C=CCNC(=O)[C@@H]1[C@H]2C(=O)O[C@H](c3ccccc3)[C@H](c3ccccc3)N2[C@H](c2ccccc2OCCO)[C@@]12C(=O)N(C(=O)OCCOC)c1ccc(C#CCCO)cc12,0.393
3,C=CCC(OC(C)=O)[C@@H]1[C@@H](N(Cc2cccc3ccccc23)C(=O)c2cccc3ccccc23)c2cc(OCCCO)ccc2N1C(=O)Cc1ccc2ccccc2c1 (stereo partly drawn),-0.151
4,C=C(COC)/C(=C/C[C@@H](OC(C)=O)c1ccccc1OCCO)c1cc(C(=O)OC)ccc1OC,-2.49
5,COCC(=C=CC[C@@H](O)c1cccc(OCCO)c1)C[C@@H](O)COCc1ccccc1,1.08
6,CCCCC=C[C@@H](NC(=O)c1ccc(C(F)(F)F)cc1)c1ccccc1,-1.28
7,COC(=O)[C@]1(CO)N=C(c2ccc(OCCCO)cc2)O[C@@H]1c1ccccc1CN=[N+]=[N-],0.131
8,COC(=O)[C@@]1(Cc2ccc(OC)cc2)[C@H]2c3cc(C(=O)N4CCCC4)n(CCc4ccc(OC)c(Br)c4)c3C[C@H]2CN1C(=O)c1ccccc1,-0.3
9,COCCOC(=O)N1C(=O)[C@@]2(c3cc(C#CCC(C(=O)OC)C(=O)OC)ccc31)[C@H](C(=O)N1CCc3cc(OC)c(OC)cc3C1)[C@H]1C(=O)O[C@H](c3ccccc3)[C@H](c3ccccc3)N1[C@@H]2c1ccc(O)cc1,0.643
10,CCC(CC)C(O)C1C=CC2C(=O)N(C)C(=O)C2N1N1CCCCC1 (stereo not drawn),-0.505
11,COc1cc2c(cc1O)C(c1ccc(CN3CCCC3)cc1)N(Cc1ccc([N+](=O)[O-])o1)CC2 (stereo not drawn),0.0389
12,COc1cc(OC)c(C(O)C2C=CC3C(=O)N(c4ccccc4)C(=O)C3N2Nc2ccccc2F)cc1Br (stereo not drawn),-1.41
13,NC(=O)N1C(=O)C2C(C1=O)C1C=C(CCCO)C2C(c2ccc(CN3CCCC3)cc2)N1Cc1cccc(OC(F)(F)F)c1 (stereo not drawn),-0.0602
14,CC(C)C[C@H]1NC(=O)[C@@]23C(=O)N[C@@H](Cc4ccccc4)C2[C@H](C)[C@@]2(C)O[C@H]2C3/C=C/C/C=C\CNC(=O)[C@@H]2CCCN2C1=O (stereo partly drawn),-0.0768
15,COC(=O)[C@@]1(Cc2ccc(F)cc2)[C@H]2c3cc(C(=O)N(C)C)n(CCn4cc([N+](=O)[O-])nc4C)c3C[C@H]2CN1C(=O)c1ccccc1,-0.417
16,C=CC[C@]1(C(=O)NCCCOC)N=C(c2ccc(OCCCO)cc2)O[C@H]1c1ccccc1,0.301
17,COCCOC(=O)N1C(=O)[C@@]2(c3cc(C#CC4=CCCCC4)ccc31)[C@H](c1ccccc1OCCO)N1[C@H](c3ccccc3)[C@H](c3ccccc3)OC(=O)[C@H]1[C@@H]2C(N)=O,2.16
18,CC(C)C[C@@H]1NC(=O)[C@@]23C(=O)N[C@@H](Cc4ccccc4)C2[C@H](C)[C@@]2(C)O[C@H]2C3/C=C/C/C=C\CNC(=O)[C@@H](CC(C)C)NC1=O (stereo partly drawn),0.703
